Screens from PubChem.
This is a sample that favours compounds with a hit; in the whole collection about 2% have one here.
Gli-Sufu block = Gli-Sufu pathway antagonists, primary screen, luciferase luminescence, Sufu-KO-LIGHT cells, uHTS | hit rate 0.74% among 340,000 | inhibition, % at 5 µM | AID 588413, 2011 | Sufu-KO-LIGHT fibroblasts, Gli luciferase reporter luminescence;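 active = inhibition above about 55%, limit read from the data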;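 note: 0% = DMSO-treated cells and 100% = wells with medium but no cells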
GalR3 antagonist = GalR3 antagonists in HEK293 cells, primary screen, cell-based, fluorescence readout | HEK293 GalR3-CNG cAMP membrane potential fluorescence; galR3 body fused to GalR1 C-terminus | hit rate 0.44% among 360,000 | inhibition, % at 3 µM | Galanin receptor type 3 (Homo sapiens), O60755;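 active = inhibition above the screen-wide average plus 3 SD, cut at about 13% in these data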;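 note: forskolin and galanin both at EC90 stimulate the cells; cAMP rise reported by CNG channel membrane potential dye signal; 0% = forskolin plus galanin with DMSO and 100% = forskolin alone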
Target sequence (O60755 1-299 limits assumed): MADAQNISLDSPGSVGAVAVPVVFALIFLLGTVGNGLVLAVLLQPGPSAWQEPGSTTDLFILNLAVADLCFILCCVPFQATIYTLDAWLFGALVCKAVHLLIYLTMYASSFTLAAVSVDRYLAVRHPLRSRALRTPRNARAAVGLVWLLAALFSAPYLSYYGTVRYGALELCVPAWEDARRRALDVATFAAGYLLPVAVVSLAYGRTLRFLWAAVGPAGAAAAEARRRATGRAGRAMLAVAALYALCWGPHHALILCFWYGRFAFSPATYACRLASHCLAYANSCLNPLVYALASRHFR
Jurkat NFkB inh = inhibitors of induced NF-kB luciferase reporter, primary screen, TCR NF-kB activation inhibitor project, cell-based, luminescence, uHTS. hit rate 0.53% among 330,000. AID 435003, 2010. inhibition, % at 4 µM. Jurkat, PMA/ionomycin-induced NF-kB luciferase reporter; in the data active = inhibition above about 50%
NR2F2 inh = NR2F2 transcriptional activity inhibitors, primary screen, cell-based, luciferase reporter, HEK293T, luminescence. COUP transcription factor 2 (Homo sapiens), P24468. HEK293T NGFI-A luciferase reporter. inhibition, % at 8.6 µM. hit rate 0.7% among 370,000. AID 686940, 2013;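 active = inhibition above a per-plate cutoff, mean inhibition of test wells between control levels plus 3 SD, cut at about 38% in these data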;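 note: cells cotransfected with COUP-TFII expression vector driving the NGFI-A reporter; 0% = median of COUP-TF2 test wells and 100% = reporter-only cells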
697 NFkB inh = inhibitors of PMA/ionomycin-induced NF-kB reporter, 697 cells, primary screen, B-cell NF-kB inhibitor project, cell-based, luminescence, uHTS | inhibition, % at 4 µM | hit rate 0.33% among 330,000 | 697 B-cell NF-kB luciferase reporter, 16 h; in the data active = inhibition above about 35%
Gal4-VP16 ctr = Gal4-VP16 luciferase reporter inhibitors, counter-screen for COUP-TFII antagonist project, cell-based, luminescence, HEK293; shares compounds with NR2F2 inh; inhibition, % at 8.5 µM; hit rate 25% among 2,500; in the data active = inhibition above about 13%
COUP-TFII conf = NR2F2 transcriptional activity inhibitors, confirmation, cell-based, luciferase reporter, HEK293, triplicate. shares compounds with NR2F2 inh. HEK293 NGFI-A luciferase reporter, luminescence. inhibition, % at 8.5 µM. hit rate 45% among 2,500. AID 687008, 2013;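 active = mean inhibition over three repeats above a set limit taken from the earlier primary screen, cut at about 38% in these data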;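 note: 100% = cells given the luciferase reporter alone without the COUP-TF2 vector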
* hit, by the source's call; nt = no result given.

SMILES	Gli-Sufu block	GalR3 antagonist	Jurkat NFkB inh	NR2F2 inh	697 NFkB inh	Gal4-VP16 ctr	COUP-TFII conf
CN(CCO)c1ccc2c(c1)Oc1ccccc1CN(Cc1cn(Cc3ccc(C(F)(F)F)cc3)nn1)S2(=O)=O	nt	nt	nt	-21	nt	nt	nt
COc1cccc(CNc2nc3cc(-c4cccc(OC)c4)sc3c(=O)n2C)c1	nt	-5	nt	10	nt	nt	nt
CCOC(=O)c1ccc(NC(=O)C2CCCN(S(=O)(=O)c3ccc(F)cc3)C2)cc1 (stereo not given)	0	0	-5	64*	4	-2	17
C=CCn1c(SCC(=O)c2ccc(-c3ccccc3)cc2)nnc1-c1ccc(OC)cc1	nt	nt	nt	7	nt	nt	nt
CC(C)OC(=O)CSc1nc(N)c(C#N)c(-c2cccs2)c1C#N	13	-9	18	45*	-16	5	25
NC(=O)c1sc2nc3c(c(-c4cccs4)c2c1N)CCCCC3	-18	-2	33	43*	4	14*	32
O=C(NC1CCCCN(Cc2cccc(Cl)c2)C1=O)c1c(F)cccc1F (stereo not given)	nt	nt	nt	-8	nt	nt	nt
CCc1nnc(NC(=O)c2cc(-c3ccccn3)nc3ccccc23)s1	-1	-6	4	-4	16	nt	nt
CN1CCN(c2ccc(NC(=O)N3CCc4ccccc43)cc2)CC1	48	-9	-56	62*	-90	-11	63*
O=C(O)CCc1nn2c3ccccc3n(CC(=O)O)c2nc1=O	-2	-3	8	-9	11	nt	nt
CC(=O)c1c(C)[nH]c(C(=O)OCC(=O)Nc2ccc(Cl)c(S(=O)(=O)N(C)C)c2)c1C	19	-7	29	45*	-12	-3	14
CCN(CC)C(=O)CC[C@H]1CC[C@]2(CCCN(C3CCCCC3)C2)O1	nt	nt	nt	9	nt	nt	nt
Cc1nn(-c2ccccc2)c(C)c1C(=O)OC(C)C(=O)NC1CCCCC1C (stereo not given)	5	-3	21	39*	3	1	21
CCCCOCCCNC(=O)C[C@H]1C[C@@]2(C(=O)OC)C(=C[C@H](COCc3ccccc3)O[C@@H]2C)N(Cc2ccc(Cl)cc2Cl)C1=O	nt	nt	nt	20	nt	nt	nt
CN(Cc1ccccc1)C(=O)c1cccc(NC(=O)Cc2ccc(NC(=O)C3CCN(C(=O)CCc4ccccc4)CC3)cc2)c1	20	-4	nt	70*	nt	5	43*
O=C(CCN1C(=O)S/C(=C\c2ccccc2)C1=O)N1CCCCC1	-1	-8	3	-9	13	nt	nt
COc1cc(/C=N/NC(N)=S)cc(Br)c1OCc1ccccc1F	33	-9	5	52*	27	24*	51*
S=C(Nc1ccccc1Cl)N1CCC(c2ccccc2)C1 (stereo not given)	-27	7	-96	-15	-118	nt	nt
CC(=O)C1=C(O)CC(c2ccccc2)CC1=NCCc1c(C)[nH]c2ccc(C)cc12 (stereo not given)	6	nt	-4	0	-11	nt	nt
O=C(NCCN1CCC(Cc2ccccc2)CC1)C1CCCN(S(=O)(=O)c2cccs2)C1 (stereo not given)	nt	nt	nt	47*	nt	-1	6
COc1cccc(-c2nnc(SCc3cc(C)ccc3C)n2Cc2ccco2)c1	nt	nt	nt	41*	nt	9	11
CCN(CC)S(=O)(=O)c1cccc(NC(=O)Nc2cccc(C(F)(F)F)c2)c1	24	-6	16	39*	-40	-5	13
N#CCC[C@@H]1CC[C@]2(CCCN(C(=O)c3ccc4ccccc4n3)C2)O1	nt	nt	nt	-10	nt	nt	nt
c1cc(-c2cnc3cccnn23)c2cccnc2c1	nt	-1	nt	46*	nt	4	26
CCN1/C(=C/c2cc[n+](C)cc2)C=Cc2cc(C)ccc21	nt	-5	nt	4	nt	nt	nt
SMILES	Gli-Sufu block	GalR3 antagonist	Jurkat NFkB inh	NR2F2 inh	697 NFkB inh	Gal4-VP16 ctr	COUP-TFII conf
c1ccn(-c2ccc(-c3noc(CCc4ccncc4)n3)cc2)c1	nt	nt	nt	51*	nt	-24	20
CC1CCCN(C(=O)CN2C(=O)NC(C)(c3ccc4ccccc4c3)C2=O)C1 (stereo not given)	6	-6	20	0	15	nt	nt
CCOc1ccc2[nH]c3c(NCCc4ccc(OC)c(OC)c4)ncnc3c2c1	15	-3	17	49*	20	-11	5
O=C(OCc1cn(Cc2cccc(F)c2F)nn1)N1CCCC1	nt	nt	nt	-11	nt	nt	nt
CN(C(=O)c1cccc(NC(=O)Cc2ccc(NC(=O)C3CCCN(C(=O)CCc4ccccc4)C3)cc2)c1)C1CCCCC1 (stereo not given)	18	-9	nt	77*	nt	0	62*
CCOC(=O)[C@]12CCCCC/C=C\1N(CCc1ccc(Cl)cc1)C(=O)[C@H]2CC(=O)NCc1ccccc1	nt	nt	nt	-14	nt	nt	nt
Cc1nc(SCC(=O)N2CCCCCC2)c2c(=O)n(C)c(=O)n(CC(C)C)c2n1	16	-3	nt	42*	nt	0	23
Cc1csc2c(N3CCN(C(=O)Nc4ccccc4)CC3)ncnc12	16	-1	19	-1	-5	nt	nt
Clc1cccc(CN2CCCCCC2)c1	-1	-10	7	14	0	nt	nt
Cc1ccc(-c2cc3nc(-c4ccco4)cc(N4CCN(Cc5ccoc5)CC4)n3n2)cc1	nt	nt	nt	-18	nt	nt	nt
Cc1cnc(NC(=O)c2ccc(OCC3CCCO3)cc2)s1 (stereo not given)	-66	-4	-85	14	-105	nt	nt
N#Cc1cc2cc3c(cc2nc1SCC(=O)N1CCOCC1)OCCO3	37	-7	30	46*	-143	24*	59*
CCN(CC(=O)NCc1ccc(Cl)cc1)C(=O)c1cc(OC)cc(OC)c1	10	-7	-3	53*	5	-7	-2
O=C(Nc1nc(-c2ccc(S(=O)(=O)N3CCCCCC3)cc2)cs1)c1ccccc1	25	-5	15	54*	-3	4	34
CCOc1ccc(CN2CCN(C(=O)c3cccc4ccccc34)CC2)cc1	47	-2	29	59*	-10	3	35
Cc1cc2nc(C3CCCN(C(=S)Nc4ccccc4)C3)[nH]c2cc1C (stereo not given)	0	-9	15	49*	4	-8	9
Fc1ccccc1Cn1ccc2ccc(-c3ccc4ccn(Cc5ccccc5)c4c3)cc21	nt	nt	nt	-2	nt	nt	nt
O=C(NNC1=Nc2ccccc2SC1)c1cccc([N+](=O)[O-])c1	5	1	28	17	-16	nt	nt
C=C(C(=O)c1ccccc1)C(NC(C)(C)C)c1ccccc1 (stereo not given)	35	-5	nt	80*	nt	67*	92*
